JMJD2A Tudor = blocks the human JMJD2A Tudor domain. actives 4.4% (n = 390,000). O75164. AlphaScreen JMJD2A-Tudor / H3K4me3 peptide binding. Potency, µM (titrated, usually from 114 µM), for the others: at the top dose activity change, negative = inhibition, usual class: inhibitors. AID 504339; further: potency means the concentration at half of the fitted maximal effect; on the % scale 0 is the no-effect control and ±100 the full control effect; nearly all actives have a fitted effect of over 50% in size
PLK1 PBD inh = PLK1 (human) polo-box domain binding inhibition; actives 2.8% (n = 360,000); AID 720504; Potency, µM, for inactives: max response, negative = inhibition, most hits filed as inhibitors; P53350; Plk1 PBD binding of FITC phosphopeptide, fluorescence polarization; further: potency means the concentration at half of the fitted maximal effect; series mostly up to about 57 µM; on the % scale 0 is the no-effect control and ±100 the full control effect; nearly all actives have a fitted effect of over 65% in size
Target sequence (P53350 whole entry, looked up, the tested form may be a part): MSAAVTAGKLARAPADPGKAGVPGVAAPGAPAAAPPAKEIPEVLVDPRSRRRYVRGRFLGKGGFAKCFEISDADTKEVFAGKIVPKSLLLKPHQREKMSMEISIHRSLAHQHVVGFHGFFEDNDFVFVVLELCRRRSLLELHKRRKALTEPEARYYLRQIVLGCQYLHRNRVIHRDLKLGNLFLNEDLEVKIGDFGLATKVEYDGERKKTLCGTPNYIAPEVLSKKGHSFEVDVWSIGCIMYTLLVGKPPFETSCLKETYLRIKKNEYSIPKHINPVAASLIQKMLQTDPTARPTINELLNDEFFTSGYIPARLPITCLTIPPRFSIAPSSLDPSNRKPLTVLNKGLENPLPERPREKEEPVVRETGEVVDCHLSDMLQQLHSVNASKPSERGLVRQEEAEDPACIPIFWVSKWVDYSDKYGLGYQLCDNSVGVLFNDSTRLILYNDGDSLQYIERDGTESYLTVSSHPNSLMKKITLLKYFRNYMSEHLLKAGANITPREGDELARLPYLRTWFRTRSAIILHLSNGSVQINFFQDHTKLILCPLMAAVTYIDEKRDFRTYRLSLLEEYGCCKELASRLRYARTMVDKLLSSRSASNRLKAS
G9a block = inhibitors of human histone lysine methyltransferase G9a; Potency, µM (titrated, usually from 102 µM), for the others: at the top dose activity, negative = inhibition, actives largely listed as inhibitors; G9a H3K9 monomethylation, AlphaScreen, 2 h; Q96KQ7; actives 8.8% (n = 350,000); further: potency means the concentration at half of the fitted maximal effect; on the % scale 0 is the no-effect control and ±100 the full control effect; nearly all actives have a fitted effect of over 75% in size
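Quantitative HTS format: methyltransferase activity on a biotin-tagged H3K9 peptide is measured by AlphaScreen, using a rabbit anti-monomethyl-H3K9 antibody with streptavidin donor and anti-IgG acceptor beads. Final levels are 20 nM enzyme, 500 nM peptide, 20 uM SAM; 2 h RT.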
HP1b chromo inh = HP1-beta chromodomain-methylated histone interaction inhibition; AlphaScreen HP1-beta / biotin-H3K9me3 peptide binding; Potency, µM (highest dose often 114 µM), without a hit: at the top dose activity change, negative = inhibition, usual class: inhibitors; actives 0.56% (n = 390,000); further: potency means the concentration at half of the fitted maximal effect; nearly all actives have a fitted effect of over 70% in size
Target sequence (P83916 whole entry, looked up): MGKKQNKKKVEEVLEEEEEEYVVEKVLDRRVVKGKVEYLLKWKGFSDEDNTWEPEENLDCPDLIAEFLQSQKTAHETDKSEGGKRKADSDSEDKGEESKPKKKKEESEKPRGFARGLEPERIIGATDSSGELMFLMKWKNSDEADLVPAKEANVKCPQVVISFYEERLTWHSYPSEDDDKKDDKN
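HP1-beta protein (50 nM final) preincubated 30 min at room temperature with biotinylated H3(1-18)K9me3 peptide (50 nM) in PBS pH 7.4, 0.01% Tween-20, then compound added for 30 min. AlphaScreen streptavidin donor/nickel chelate acceptor beads (10 ug/mL final), 30 min dark, luminescence read.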
PI5P4Ka inh = blocks human PI5P4K alpha kinase activity | P48426 | PI5P4Kalpha enzyme, ADP-Glo luminescence, 60 min; active compounds read low | max response, % | actives 1.2% (n = 330,000) | AID 652105; active means max response of -50% or lower; inconclusive means between -30% and -50%; inactive means -30% or higher; further: value at the top dose of about 77 µM; on the % scale 0 is the no-effect control and ±100 the full control effect
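Controls without substrate or without enzyme flank wells where PI5P4Kalpha converts substrate using 5 microM ATP (final). Incubation lasts 60 minutes at room temperature; ADP formed is read by ADP-Glo luminescence.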
BAZ2B inh = BAZ2B (human) inhibition; Q9UIF8; Potency, µM (doses to about 114 µM), for the others: at the highest dose activity change, negative = inhibition, most hits filed as inhibitors; AlphaScreen BAZ2B-H3K14Ac peptide displacement; actives 4.4% (n = 360,000); AID 504333; further: potency means the concentration at half of the fitted maximal effect; on the % scale 0 is the no-effect control and ±100 the full control effect; nearly all actives have a fitted effect of over 60% in size
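Complex of BAZ2B and biotin-H3K14Ac (50 nM apiece) forms over 30 min at RT, then faces library compounds up to 110 uM for another 30 min; AlphaScreen beads added, 20 min dark incubation, luminescence read.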
* marks the source's active call; other numbers are inactive results; ? = inconclusive; nt = no result given; [ ] = another dose, or the depositor's remark. Only some compounds are listed: those with a hit (about 12% of all), similar ones and a draw of the others. Unless noted, the call rests on the fitted dose curve; in most records, active means well fitted curve in the direction sought with a large enough effect; inconclusive means small, poorly fitted or top-dose-only effect, or another doubt; inactive means no such curve, though single readings can be large; an effect the other way counts as inactive or inconclusive.

SMILES	JMJD2A Tudor	PLK1 PBD inh	G9a block	HP1b chromo inh	PI5P4Ka inh	BAZ2B inh
CN(C)S(=O)(=O)c1ccc(N2CCCC2)c(C(=O)Nc2ccccc2F)c1	-4.1%	-2.9%	?	15.9%	-5.2	3.9%
COc1ccc(C2CC(=O)c3c(C)nc(N4CCN(Cc5ccccc5)CC4)nc3C2)cc1OC (stereo unspecified)	?	-7.0%	35.5µM*	-13.6%	nt	?
CS(=O)(=O)c1ccc(C(=O)N(Cc2ccccc2)c2ccccc2)cc1	-20.5%	-14.7%	44.7µM*	3.8%	-2.5	-3.4%
NC(=O)C1=C(c2ccccc2)c2ccccc2C1=O	-13.1%	4.23µM*	nt	2.1%[57 µM]	2.6	nt
Cc1cc(C)cc(NC(=O)C2CCCN2S(=O)(=O)c2ccc3nc(-c4ccccc4)[nH]c3c2)c1 (stereo unspecified)	?	nt	?	6.8%	nt	79.4µM*
c1ccc2c(c1)CCOC2CNCCCN1CCCCC1 (stereo unspecified)	-12.2%	1.8%	22.4µM*	37.7%	1.7	-0.5%
CN(C)c1nc(=NCc2cccs2)ss1	?	5.32µM*	nt	18.8%	-1.1	nt
CCn1nc(C)cc1-c1nnc(Sc2ncc([N+](=O)[O-])s2)n1C	?	?	6.31µM*	19.3%	-7.7	-12.0%
Oc1cccc(N2Cc3ccccc3C2)c1	?	-17.3%	17.5%[2.33 µM]	22.1%	?	-24.6%
CCOCCCNC(=O)CC1Oc2ccc(C)cc2NC1=O (stereo unspecified)	2.1%	-9.5%	?	56.2%	-11.5	3.5%
COC(=O)c1c(-c2cccs2)csc1NC(=O)c1ccc(Cl)cc1	-29.5%	nt	2.24µM*	19.2%	nt	-20.0%
N#Cc1ccccc1OCC(=O)N1CCN(C(=O)c2ccco2)CC1	-30.5%	?	11.9%	18.7%	-1.3	-3.7%[57.1 µM]
O=C1NC2=C(CCc3ccccc32)C(c2ccccc2)N1 (stereo unspecified)	-17.1%	-23.0%	44.7µM*	45.0%	0.9	-2.7%
OCCN1CCN(c2cc(-c3ccccc3)c3ccccc3n2)CC1	0.794µM*	-6.1%	?	?	-4.5	39.8µM*
COC(=O)c1ccc(Nc2nnc(-c3ccc(C)c(S(=O)(=O)N4CCN(C)CC4)c3)c3ccccc23)cc1	-32.9%	nt	?	23.5%	nt	-26.1%
CN(C)c1ccc(C(=O)N2CCC2(C)C(=O)O)cc1 (stereo unspecified)	nt	6.8%	nt	nt	-3.2	nt
CC(NS(=O)(=O)c1ccccc1)C(=O)Nc1ccc2c(c1)OCCO2 (stereo unspecified)	-1.4%	-8.6%	?	44.5%	-11.5	-17.3%
COc1ccc(C2=C(C)C(N3CCN(C(=O)c4ccco4)CC3)=NS2(=O)=O)cc1	-17.6%	-13.3%	0.0%	51.2%	-8.6	?
CSc1nnc(NC(=O)c2ccc(S(=O)(=O)N(C)C)cc2)s1	-2.5%	-18.5%	22.4µM*	27.4%	-21.8	-5.4%
CC(C)NCC(O)COCCOc1ccc(Br)cc1 (stereo unspecified)	-9.0%	-0.1%	-7.9%[59 µM]	21.4%	10.5	5.6%
O=C(OCC(=O)N1CCc2ccccc2C1)c1ccc(O)cc1	-17.5%	-1.7%	nt	38.6%	-1.0	nt
CCc1ccc([C@@H]2CC=C(C(=O)O)[C@H](c3ccc(C(C)(C)C)cc3)N2S(=O)(=O)c2ccc(C)cc2)cc1	?	23.8µM*	nt	11.4%	?	nt
CCOc1ccc(N2C(=O)CC(Sc3nc4ccc(OCC)cc4s3)C2=O)cc1 (stereo unspecified)	-7.9%	-6.6%	nt	70.1%	1.3	nt
O=C(NCC1CCN(C(=O)c2c(F)c(F)c(F)c(F)c2F)CC1)c1c(F)c(F)c(F)c(F)c1F	2.9%	-4.0%	79.4µM*	23.7%	5.0	-1.2%
O=C(Nc1ccc(N2CCOCC2)cc1)c1cc2c(s1)CCCCC2	79.4µM*	-15.2%	31.6µM*	?	0.7	?
SMILES	JMJD2A Tudor	PLK1 PBD inh	G9a block	HP1b chromo inh	PI5P4Ka inh	BAZ2B inh
CC1(OC(=O)CCc2ccccc2)C(=O)C=C2C=C(c3ccc(C#N)cc3)N(Cc3ccccc3)C=C2C1=O (stereo unspecified)	?	?	-36.3%[59 µM]	-19.2%	?	?
Fc1ccc(-c2nnc3sc(C4COc5ccccc5O4)nn23)cc1 (stereo unspecified)	-15.3%	-7.6%	-38.4%	6.1%	nt	-4.9%
O=C1OC(c2ccccc2)(c2cc(Br)c(O)c(Br)c2)c2ccccc21 (stereo unspecified)	-35.7%	23.8µM*	nt	-21.1%	-14.0	nt
COc1ccccc1NS(=O)(=O)c1cc(NC(=O)c2cccs2)ccc1N1CCCC1	?	5.32µM*	1.58µM*	?	?	-37.7%
Cc1ccccc1OCCOC(=O)c1c(-c2ccccc2)noc1C	217.0%	-6.8%	395.6%	79.7%[57 µM]	3.6	150.4%
COc1ccc(OCC(=O)NNC(=S)NC(=O)c2ccc(Br)o2)cc1	-23.5%	-22.3%	22.4µM*	-16.7%	-5.8	-9.9%
Cc1ccc([C@@H]2CC=C(C(=O)O)[C@H](c3ccc(C(C)(C)C)cc3)N2S(=O)(=O)c2ccc(C)cc2)cc1	?	26.7µM*	nt	30.5%	-22.6	nt
O=c1[nH]c(/C=C\c2ccc(O)c(Cl)c2)nc(O)c1[N+](=O)[O-]	-6.4%	7.0%	50.1µM*	19.1%	-96.9*	-22.1%
CCOc1ccc2c(c1)c(N=NC(N)=S)c(O)n2C	-12.3%	-2.1%	3.8%[59 µM]	46.5%	-1.0	-18.6%
Cc1sc2ncn(CC(=O)NCCCC(=O)N3CCN(Cc4ccc5c(c4)OCO5)CC3)c(=O)c2c1C	-15.3%	4.8%	-8.4%	12.0%	1.3	-15.6%
CCOC(=O)C1=NNC(C(=O)c2ccccc2)C1c1ccc(Cl)cc1 (stereo unspecified)	-11.5%	-0.7%	nt	-3.3%	-1.4	-8.6%
O=C(Nc1ccc(NC(=O)c2cccs2)cc1)c1ccco1	-15.0%	-3.2%	17.4%[59 µM]	27.0%	10.7	8.3%
C=CCn1c(SCC2CCCCO2)nc2sc(CC)cc2c1=O (stereo unspecified)	-3.7%[11.4 µM]	26.7µM*	-0.3%[59 µM]	56.9%	5.3	33.1%
CCCCCCCc1nc2sc3c(c2c(=O)n1N)CC(C)(C)OC3	5.2%	-0.2%	-8.8%	22.8%	6.8	0.3%
Cc1cccc(C2c3[nH]c4ccccc4c3CCN2Cc2cccn2-c2ncccn2)c1 (stereo unspecified)	50.1µM*	-3.3%	nt	?	-11.3	31.6µM*
CC(OC(=O)c1ccccn1)C(=O)Nc1ccc2c(c1)OCCO2 (stereo unspecified)	-1.0%	3.5%	?	26.2%	-0.9	-2.0%
CCCCN=Cc1sc2ccc(OCC)cc2c1O	28.2µM*	26.7µM*	?	?	0.7	79.4µM*
COc1ccc(N2CCN(CCNC(=O)Nc3ccc([N+](=O)[O-])cc3OC)CC2)cc1	50.1µM*	-7.4%	44.7µM*	?	6.7	?
COc1cc(SC)ccc1C(=O)N(CC(=O)Nc1ccccc1Br)Cc1ccco1	-26.9%	-8.0%	39.8µM*	3.4%	-3.8	-34.8%
COc1cc(C(=O)Nc2cc3c(cc2C)n(C)c(=O)c(=O)n3C)cc(OC)c1OC	-12.7%	nt	-15.7%[59 µM]	28.1%	nt	-3.0%
CCOc1cc(C(=O)N(Cc2nc(-c3ccc(C)cc3)no2)C(C)C)cc(OCC)c1OCC	-6.1%	nt	0.3%[59 µM]	27.2%	nt	0.4%
O=C(Cc1cccc2ccccc12)Nc1ccc(Br)cc1C(=O)O	0.4%	-23.4%	?	27.4%	-5.7	-1.2%
COc1ccc(CCNC(=O)CN2CCCc3ccccc32)cc1OC	-24.3%	-4.9%	56.2µM*	12.6%	-0.1	-44.7%
COc1cc(-c2nnc3sc(Cc4ccc(Cl)cc4)nn23)cc(OC)c1OC	-20.4%	23.8µM*	nt	-16.9%	-18.6	nt
COc1ccccc1C=NN=C(NN=Cc1ccccc1OC)NN=Cc1ccccc1OC	?	-3.5%	nt	79.4µM*	9.2	nt
C=CCn1c(CCSCc2ccc(OC)c(C)c2)n[nH]c1=S	-34.1%	1.1%	2µM*	30.3%	2.3	-38.1%
